Source: paper PMC7156710, “The Sox2 transcription factor binds RNA”

Columns and labels:
Test in all cases: fluorescence anisotropy; 10 mM Tris-HEPES pH 7.5, 8% Ficoll, 0.05% NP-40, 135 mM KCl, 15 mM NaCl, 1 mM DTT, 0.1 mg/mL BSA; 2 nM DNA or 3 nM RNA; low values mean tight binding
Settings in all cases: protein: recombinant; tags: N-terminal His6 and thrombin site, not removed; label: 3' fluorescein; hairpin; structured_RNA
[1] = target: Sox2-HMG (His6 retained) E78A (Homo sapiens, UniProt P48431 38-121, E78A)
Sequence of Sox2-HMG (His6 retained) E78A (P48431 other isoform, or with tags, fused parts or gaps E78A | E78A E78A): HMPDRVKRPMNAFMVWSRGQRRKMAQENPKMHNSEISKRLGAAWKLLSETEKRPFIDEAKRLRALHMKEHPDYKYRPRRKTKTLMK
Outline: (§1)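 Polarization on a CLARIOstar was recorded for His6-tagged, Ni-NTA-purified Sox2-HMG domains bearing alanine substitutions introduced by site-directed mutagenesis, titrated for no less than 1 h in Tris-HEPES pH 7.5 binding buffer against 2 nM fluorescein-labeled DNA or 3 nM fluorescein-labeled RNA. Triplicate titrations were each read three times. Dissociation constants were derived in Kaleidagraph and expressed as a ratio of mutant to wild type.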

[2] = target: Sox2-HMG (His6 retained) S72A (Homo sapiens, UniProt P48431 38-121, S72A)
Sequence of Sox2-HMG (His6 retained) S72A (P48431 other isoform, or with tags, fused parts or gaps S72A | S72A S72A): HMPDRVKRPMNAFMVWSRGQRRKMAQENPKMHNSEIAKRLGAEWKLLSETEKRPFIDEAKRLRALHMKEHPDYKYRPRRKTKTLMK
Outline: as §1

[3] = target: Sox2-HMG (His6 retained) E104A (Homo sapiens, UniProt P48431 38-121, E104A)
Sequence of Sox2-HMG (His6 retained) E104A (P48431 other isoform, or with tags, fused parts or gaps E104A | E104A E104A): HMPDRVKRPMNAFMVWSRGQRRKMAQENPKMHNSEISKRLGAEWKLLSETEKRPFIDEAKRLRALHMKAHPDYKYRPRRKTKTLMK
Outline: as §1

[4] = target: Sox2-HMG (His6 retained) K58A (Homo sapiens, UniProt P48431 38-121, K58A)
Sequence of Sox2-HMG (His6 retained) K58A (P48431 other isoform, or with tags, fused parts or gaps K58A | K58A K58A): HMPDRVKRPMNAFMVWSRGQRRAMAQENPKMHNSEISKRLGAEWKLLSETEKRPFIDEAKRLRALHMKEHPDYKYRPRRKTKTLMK
Outline: as §1

[5] = target: Sox2-HMG (His6 retained) H67A (Homo sapiens, UniProt P48431 38-121, H67A)
Sequence of Sox2-HMG (His6 retained) H67A (P48431 other isoform, or with tags, fused parts or gaps H67A | H67A H67A): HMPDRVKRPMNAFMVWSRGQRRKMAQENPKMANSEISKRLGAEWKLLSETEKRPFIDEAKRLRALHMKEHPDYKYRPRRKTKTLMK
Outline: as §1

[6] = target: Sox2-HMG (His6 retained) K42A (Homo sapiens, UniProt P48431 38-121, K42A)
Sequence of Sox2-HMG (His6 retained) K42A (P48431 other isoform, or with tags, fused parts or gaps K42A | K42A K42A): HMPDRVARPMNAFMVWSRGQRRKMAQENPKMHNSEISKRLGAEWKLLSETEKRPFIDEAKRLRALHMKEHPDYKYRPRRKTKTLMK
Outline: as §1

[7] = target: Sox2-HMG (His6 retained) M45A (Homo sapiens, UniProt P48431 38-121, M45A)
Sequence of Sox2-HMG (His6 retained) M45A (P48431 other isoform, or with tags, fused parts or gaps M45A | M45A M45A): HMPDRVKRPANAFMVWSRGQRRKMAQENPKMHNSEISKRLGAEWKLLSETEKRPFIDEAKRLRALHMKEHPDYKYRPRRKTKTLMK
Outline: as §1

[8] = target: Sox2-HMG (His6 retained) N63A (Homo sapiens, UniProt P48431 38-121, N63A)
Sequence of Sox2-HMG (His6 retained) N63A (P48431 other isoform, or with tags, fused parts or gaps N63A | N63A N63A): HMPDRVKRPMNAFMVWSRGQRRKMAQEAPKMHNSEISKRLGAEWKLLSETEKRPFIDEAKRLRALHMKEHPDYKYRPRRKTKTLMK
Outline: as §1

[9] = target: Sox2-HMG (His6 retained) K115A (Homo sapiens, UniProt P48431 38-121, K115A)
Sequence of Sox2-HMG (His6 retained) K115A (P48431 other isoform, or with tags, fused parts or gaps K115A | K115A K115A): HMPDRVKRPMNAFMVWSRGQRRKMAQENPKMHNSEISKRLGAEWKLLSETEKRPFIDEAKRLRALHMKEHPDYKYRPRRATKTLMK
Outline: as §1

[10] = target: Sox2-HMG (His6 retained) E70A (Homo sapiens, UniProt P48431 38-121, E70A)
Sequence of Sox2-HMG (His6 retained) E70A (P48431 other isoform, or with tags, fused parts or gaps E70A | E70A E70A): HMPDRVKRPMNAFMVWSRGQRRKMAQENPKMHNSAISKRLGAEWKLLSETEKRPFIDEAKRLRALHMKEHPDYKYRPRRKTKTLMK
Outline: as §1

[11] = target: Sox2-HMG (His6 retained) K87A (Homo sapiens, UniProt P48431 38-121, K87A)
Sequence of Sox2-HMG (His6 retained) K87A (P48431 other isoform, or with tags, fused parts or gaps K87A | K87A K87A): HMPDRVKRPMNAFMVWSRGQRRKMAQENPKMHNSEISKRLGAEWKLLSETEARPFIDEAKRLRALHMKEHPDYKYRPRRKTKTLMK
Outline: as §1

[12] = target: Sox2-HMG (His6 retained) W79A (Homo sapiens, UniProt P48431 38-121, W79A)
Sequence of Sox2-HMG (His6 retained) W79A (P48431 other isoform, or with tags, fused parts or gaps W79A | W79A W79A): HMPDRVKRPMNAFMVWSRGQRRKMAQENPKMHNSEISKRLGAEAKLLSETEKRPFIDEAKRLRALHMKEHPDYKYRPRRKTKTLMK
Outline: as §1

[13] = target: Sox2-HMG (His6 retained) E62A (Homo sapiens, UniProt P48431 38-121, E62A)
Sequence of Sox2-HMG (His6 retained) E62A (P48431 other isoform, or with tags, fused parts or gaps E62A | E62A E62A): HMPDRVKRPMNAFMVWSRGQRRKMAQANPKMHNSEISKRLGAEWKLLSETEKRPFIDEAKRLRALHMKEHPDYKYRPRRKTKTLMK
Outline: as §1

[14] = target: Sox2-HMG (His6 retained) R114A (Homo sapiens, UniProt P48431 38-121, R114A)
Sequence of Sox2-HMG (His6 retained) R114A (P48431 other isoform, or with tags, fused parts or gaps R114A | R114A R114A): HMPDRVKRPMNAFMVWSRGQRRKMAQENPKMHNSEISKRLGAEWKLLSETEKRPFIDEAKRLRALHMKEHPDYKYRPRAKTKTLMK
Outline: as §1

[15] = target: Sox2-HMG (His6 retained) S69A (Homo sapiens, UniProt P48431 38-121, S69A)
Sequence of Sox2-HMG (His6 retained) S69A (P48431 other isoform, or with tags, fused parts or gaps S69A | S69A S69A): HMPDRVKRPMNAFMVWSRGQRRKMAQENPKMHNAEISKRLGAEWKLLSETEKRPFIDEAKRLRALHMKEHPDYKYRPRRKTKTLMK
Outline: as §1

[16] = target: Sox2-HMG (His6 retained) R96A (Homo sapiens, UniProt P48431 38-121, R96A)
Sequence of Sox2-HMG (His6 retained) R96A (P48431 other isoform, or with tags, fused parts or gaps R96A | R96A R96A): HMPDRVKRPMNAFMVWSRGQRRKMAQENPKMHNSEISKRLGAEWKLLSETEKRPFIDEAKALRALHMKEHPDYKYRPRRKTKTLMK
Outline: as §1

[17] = target: Sox2-HMG (His6 retained) R40A (Homo sapiens, UniProt P48431 38-121, R40A)
Sequence of Sox2-HMG (His6 retained) R40A (P48431 other isoform, or with tags, fused parts or gaps R40A | R40A R40A): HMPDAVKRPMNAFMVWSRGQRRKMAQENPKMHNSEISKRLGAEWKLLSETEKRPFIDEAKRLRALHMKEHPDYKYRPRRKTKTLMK
Outline: as §1

[18] = target: Sox2-HMG (His6 retained) W51A (Homo sapiens, UniProt P48431 38-121, W51A)
Sequence of Sox2-HMG (His6 retained) W51A (P48431 other isoform, or with tags, fused parts or gaps W51A | W51A W51A): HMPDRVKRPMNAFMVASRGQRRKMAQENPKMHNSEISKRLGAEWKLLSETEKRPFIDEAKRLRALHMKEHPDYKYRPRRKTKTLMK
Outline: as §1

[19] = target: Sox2-HMG (His6 retained) S83A (Homo sapiens, UniProt P48431 38-121, S83A)
Sequence of Sox2-HMG (His6 retained) S83A (P48431 other isoform, or with tags, fused parts or gaps S83A | S83A S83A): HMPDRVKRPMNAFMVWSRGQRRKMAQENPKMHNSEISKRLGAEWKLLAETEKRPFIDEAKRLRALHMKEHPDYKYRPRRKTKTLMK
Outline: as §1

[20] = target: Sox2-HMG (His6 retained) R111A (Homo sapiens, UniProt P48431 38-121, R111A)
Sequence of Sox2-HMG (His6 retained) R111A (P48431 other isoform, or with tags, fused parts or gaps R111A | R111A R111A): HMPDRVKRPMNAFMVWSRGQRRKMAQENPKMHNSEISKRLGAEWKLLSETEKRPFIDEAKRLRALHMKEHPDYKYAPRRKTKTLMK
Outline: as §1

[21] = target: Sox2-HMG (His6 retained) E84A (Homo sapiens, UniProt P48431 38-121, E84A)
Sequence of Sox2-HMG (His6 retained) E84A (P48431 other isoform, or with tags, fused parts or gaps E84A | E84A E84A): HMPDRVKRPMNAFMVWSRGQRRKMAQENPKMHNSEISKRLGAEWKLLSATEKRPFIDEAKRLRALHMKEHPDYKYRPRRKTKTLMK
Outline: as §1

[22] = target: Sox2-HMG (His6 retained) K95A (Homo sapiens, UniProt P48431 38-121, K95A)
Sequence of Sox2-HMG (His6 retained) K95A (P48431 other isoform, or with tags, fused parts or gaps K95A | K95A K95A): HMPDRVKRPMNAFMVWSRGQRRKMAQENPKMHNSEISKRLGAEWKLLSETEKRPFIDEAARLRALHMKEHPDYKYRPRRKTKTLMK
Outline: as §1

[23] = target: Sox2-HMG (His6 retained) F48A (Homo sapiens, UniProt P48431 38-121, F48A)
Sequence of Sox2-HMG (His6 retained) F48A (P48431 other isoform, or with tags, fused parts or gaps F48A | F48A F48A): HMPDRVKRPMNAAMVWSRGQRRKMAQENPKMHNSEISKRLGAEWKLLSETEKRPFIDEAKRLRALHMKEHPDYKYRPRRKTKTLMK
Outline: as §1

[24] = target: Sox2-HMG (His6 retained) R74A (Homo sapiens, UniProt P48431 38-121, R74A)
Sequence of Sox2-HMG (His6 retained) R74A (P48431 other isoform, or with tags, fused parts or gaps R74A | R74A R74A): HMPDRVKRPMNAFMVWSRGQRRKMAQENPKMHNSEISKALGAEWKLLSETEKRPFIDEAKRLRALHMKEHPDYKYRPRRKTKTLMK
Outline: as §1

Q: What does the source list for GGUCUUAAGGUGCGGGCGAAAGUCUGUACCUCUGGGACC?
A: binding signal [1]: 0.9 ± 0.5 Kd(mutant)/Kd(WT); binding signal [2]: 1 ± 0.6 Kd(mutant)/Kd(WT); binding signal [3]: 1 ± 0.5 Kd(mutant)/Kd(WT); binding signal [4]: 0.8 ± 0.4 Kd(mutant)/Kd(WT); binding signal [5]: 3.7 ± 1.7 Kd(mutant)/Kd(WT); binding signal [6]: 7.9 ± 2.7 Kd(mutant)/Kd(WT); binding signal [7]: 0.9 ± 0.5 Kd(mutant)/Kd(WT); binding signal [8]: 1.3 ± 0.2 Kd(mutant)/Kd(WT); binding signal [9]: 3.6 ± 1.4 Kd(mutant)/Kd(WT); binding signal [10]: 1.2 ± 0.4 Kd(mutant)/Kd(WT); binding signal [11]: 4.1 ± 1.4 Kd(mutant)/Kd(WT); binding signal [12]: 50 ± 19 Kd(mutant)/Kd(WT); binding signal [13]: 1.6 ± 0.8 Kd(mutant)/Kd(WT); binding signal [14]: 9.2 ± 2.3 Kd(mutant)/Kd(WT); binding signal [15]: 1.6 ± 0.5 Kd(mutant)/Kd(WT); binding signal [16]: 0.8 ± 0.3 Kd(mutant)/Kd(WT); binding signal [17]: 2.7 ± 0.3 Kd(mutant)/Kd(WT); binding signal [18]: 78 ± 13 Kd(mutant)/Kd(WT); binding signal [19]: 1.8 ± 0.6 Kd(mutant)/Kd(WT); binding signal [20]: 2.2 ± 1.2 Kd(mutant)/Kd(WT); binding signal [21]: 0.9 ± 0.5 Kd(mutant)/Kd(WT); binding signal [22]: 3.2 ± 1.2 Kd(mutant)/Kd(WT); binding signal [23]: 16 ± 2 Kd(mutant)/Kd(WT); binding signal [24]: 0.9 ± 0.5 Kd(mutant)/Kd(WT)
